From PubChem BioAssay (Tox21)
“And” between values parts separate entries of the source, which are not always exact repeats. Identical values can stand only once. Records with an inconclusive call do not appear. The source made the active and inactive calls. The call rests on the fitted dose curve; in most records, active means well fitted curve in the direction sought with a large enough effect in the repeat runs; inconclusive means weak or mixed curves; inactive means no such curve, though single readings can be large; an effect the other way counts as inactive or inconclusive.

Experiments:
[1] = Caspase-3/7 induction in CHO-K1 cells by small molecules, qHTS assay (AID 1346980); further: nearly all actives have a fitted effect of over 15% in size
How it was run: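 Wild-type CHO-K1 cells exposed to compounds for 17hr at 37 C, 5% CO2. Caspase-3/7 activity then measured by Caspase-Glo 3/7 luminescence after 30min at room temperature.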

[2] = Caspase-3/7 induction in HepG2 cells by small molecules, qHTS cell viability counter screen (AID 1346981); further: nearly all actives have a fitted effect of over 30% in size; further: potency means the concentration at half of the fitted maximal effect
How it was run: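 CellTiter-Fluor fluorescence measured viability in the same wells used for Caspase-Glo 3/7. HepG2 (wild type) at 2,000 cells/well were pre-incubated 5 hr, dosed, and given reagent at 16 hr, with 1 hr further at 37C.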

[3] = molecular target: Nuclear receptor subfamily 1 group I member 2 (Homo sapiens) (UniProt O75469); experiment: Human pregnane X receptor (PXR) small molecule agonists, qHTS assay (AID 1346982); further: nearly all actives have a fitted effect of over 35% in size; further: potency means the concentration at half of the fitted maximal effect
Chain of Nuclear receptor subfamily 1 group I member 2 (Homo sapiens) (O75469 whole entry, looked up): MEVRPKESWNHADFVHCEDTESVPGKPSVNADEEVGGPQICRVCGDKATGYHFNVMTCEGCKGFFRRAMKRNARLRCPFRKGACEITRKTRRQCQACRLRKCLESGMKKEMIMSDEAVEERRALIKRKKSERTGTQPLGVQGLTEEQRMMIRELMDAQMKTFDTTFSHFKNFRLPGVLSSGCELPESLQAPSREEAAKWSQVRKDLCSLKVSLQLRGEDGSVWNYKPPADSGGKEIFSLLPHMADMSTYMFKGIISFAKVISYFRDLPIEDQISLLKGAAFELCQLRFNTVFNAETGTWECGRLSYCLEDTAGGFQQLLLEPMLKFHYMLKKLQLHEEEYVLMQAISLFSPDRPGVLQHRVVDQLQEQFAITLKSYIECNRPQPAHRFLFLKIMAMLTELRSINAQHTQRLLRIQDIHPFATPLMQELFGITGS
How it was run: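 Agonist mode: luminescence from ONE-Glo after 24 h compound exposure at 37C in HepG2 cells carrying hPXR-responsive CYP3A4 luciferase, plated in charcoal-stripped serum medium 5 h beforehand.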

[4] = molecular target: Nuclear receptor subfamily 1 group I member 2 (Rattus norvegicus) (UniProt Q9R1A7); experiment: Rat pregnane X receptor (rPXR) activation by small molecules, qHTS assay (AID 1346983); conditions: rPXR luciferase reporter cells, One-Glo luminescence, 24 h; max activation: hits give high values; further: nearly all actives have a fitted effect of over 20% in size
Chain of Nuclear receptor subfamily 1 group I member 2 (Rattus norvegicus) (Q9R1A7 whole entry, looked up): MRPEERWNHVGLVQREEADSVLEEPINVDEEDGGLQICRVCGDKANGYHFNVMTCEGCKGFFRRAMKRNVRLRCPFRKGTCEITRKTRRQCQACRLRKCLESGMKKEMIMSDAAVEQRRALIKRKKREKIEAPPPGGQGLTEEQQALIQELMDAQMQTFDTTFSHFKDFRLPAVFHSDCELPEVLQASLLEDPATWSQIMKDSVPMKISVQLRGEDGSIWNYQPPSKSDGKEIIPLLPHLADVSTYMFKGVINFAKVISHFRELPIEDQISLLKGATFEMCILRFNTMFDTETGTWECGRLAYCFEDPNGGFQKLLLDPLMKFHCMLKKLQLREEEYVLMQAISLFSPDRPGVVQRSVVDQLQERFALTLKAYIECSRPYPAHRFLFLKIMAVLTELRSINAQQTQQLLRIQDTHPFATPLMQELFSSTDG
How it was run: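 Cell-based rPXR activation assay: rPXR cells, 2,000 per well, rested 5hr at 37 C, then exposed to compounds in DMSO for 24 hr at 37 C. Luciferase activity read by One-Glo luminescence after 30 min at room temperature.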

[5] = molecular target: Nuclear receptor subfamily 1 group I member 2 (Homo sapiens) (UniProt O75469); experiment: CYP3A4 induction through human pregnane X receptor (PXR) by small molecules, qHTS assay (AID 1346984); further: nearly all actives have a fitted effect of over 40% in size; further: potency means the concentration at half of the fitted maximal effect
How it was run: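 Read-out is luminescence after One-Glo addition, following a 3 hr, 37C incubation with Luciferin-IPA CYP3A4 substrate (3uM final). Before that, compounds were on DPX-2 cells (HepG2 co-transfected with PXR element plus CYP3A4-promoter luciferase) for 24 hr at 37C.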

[6] = molecular target: Nuclear receptor subfamily 1 group I member 2 (Homo sapiens) (UniProt O75469); experiment: Human pregnane X receptor (PXR) activation by small molecules, qHTS assay (AID 1346985); further: nearly all actives have a fitted effect of over 40% in size
How it was run: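 DPX-2 cells (HepG2 co-transfected with a PXR response element and a CYP3A4-promoter luciferase construct) were seeded at 2,000 per well, rested 5 hr at 37C, then exposed to DMSO-dissolved compounds for 24 hr. Activation was read as luciferase luminescence.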

[7] = molecular target: Cytochrome P450 2D6 (Homo sapiens) (UniProt P10635); experiment: Cytochrome P450 Family 2 Subfamily D Member 6 (CYP2D6) small molecule antagonists: luciferase reporter qHTS assay (AID 1671196); further: nearly all actives have a fitted effect of over 50% in size; further: potency means the concentration at half of the fitted maximal effect
Chain of Cytochrome P450 2D6 (Homo sapiens) (P10635 whole entry, looked up): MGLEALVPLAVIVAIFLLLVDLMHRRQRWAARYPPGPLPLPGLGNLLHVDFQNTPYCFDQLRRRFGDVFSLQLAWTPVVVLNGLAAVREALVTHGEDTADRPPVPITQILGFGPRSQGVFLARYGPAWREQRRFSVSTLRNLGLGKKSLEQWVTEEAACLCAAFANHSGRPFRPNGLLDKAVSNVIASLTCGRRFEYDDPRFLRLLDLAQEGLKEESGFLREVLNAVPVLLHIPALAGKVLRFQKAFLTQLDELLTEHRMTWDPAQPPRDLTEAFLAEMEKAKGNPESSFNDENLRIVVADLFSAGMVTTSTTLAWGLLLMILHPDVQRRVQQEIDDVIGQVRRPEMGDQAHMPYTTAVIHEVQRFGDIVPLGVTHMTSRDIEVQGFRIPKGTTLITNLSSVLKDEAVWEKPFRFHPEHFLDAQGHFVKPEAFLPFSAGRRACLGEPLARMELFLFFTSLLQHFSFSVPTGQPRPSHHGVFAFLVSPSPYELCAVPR
How it was run: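 CYP2D6 activity was followed as luminescence from its luciferin product after a 1 h NADPH-driven reaction at room temperature. Enzyme-substrate mix and compound were pre-incubated for 10 min, and the signal was read 20 min after adding detection reagent.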

[8] = molecular target: Cytochrome P450 2C19 (Homo sapiens) (UniProt P33261); experiment: Cytochrome P450 Family 2 Subfamily C Member 19 (CYP2C19) small molecule antagonists: luciferase reporter qHTS assay (AID 1671197); further: nearly all actives have a fitted effect of over 65% in size; further: potency means the concentration at half of the fitted maximal effect
Chain of Cytochrome P450 2C19 (Homo sapiens) (P33261 whole entry, looked up): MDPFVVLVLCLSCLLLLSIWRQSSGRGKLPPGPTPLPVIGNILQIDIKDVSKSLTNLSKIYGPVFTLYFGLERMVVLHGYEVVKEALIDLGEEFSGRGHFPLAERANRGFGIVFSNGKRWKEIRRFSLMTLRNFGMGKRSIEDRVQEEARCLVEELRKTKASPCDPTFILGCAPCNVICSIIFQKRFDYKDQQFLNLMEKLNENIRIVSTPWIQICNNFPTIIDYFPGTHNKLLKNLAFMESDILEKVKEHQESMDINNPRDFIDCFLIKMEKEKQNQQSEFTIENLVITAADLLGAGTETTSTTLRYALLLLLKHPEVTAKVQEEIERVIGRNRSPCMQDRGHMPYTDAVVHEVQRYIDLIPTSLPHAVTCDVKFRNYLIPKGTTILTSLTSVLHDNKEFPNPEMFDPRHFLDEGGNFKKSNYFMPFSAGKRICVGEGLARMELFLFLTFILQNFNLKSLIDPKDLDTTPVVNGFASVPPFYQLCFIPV
How it was run: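 Luminescent readout of CYP2C19 activity: luciferin product detected 20 min after adding detection reagent. Before that, compound and enzyme-substrate mix preincubated 10 min at room temperature; NADPH-regenerating system started a 1 h, 37C reaction. Ketoconazole as positive control.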

[9] = molecular target: Cytochrome P450 1A2 (Homo sapiens) (UniProt P05177); experiment: Cytochrome P450 Family 1 Subfamily A Member 2 (CYP1A2) small molecule antagonists: luciferase reporter qHTS assay (AID 1671199); further: nearly all actives have a fitted effect of over 50% in size; further: potency means the concentration at half of the fitted maximal effect
Chain of Cytochrome P450 1A2 (Homo sapiens) (P05177 whole entry, looked up): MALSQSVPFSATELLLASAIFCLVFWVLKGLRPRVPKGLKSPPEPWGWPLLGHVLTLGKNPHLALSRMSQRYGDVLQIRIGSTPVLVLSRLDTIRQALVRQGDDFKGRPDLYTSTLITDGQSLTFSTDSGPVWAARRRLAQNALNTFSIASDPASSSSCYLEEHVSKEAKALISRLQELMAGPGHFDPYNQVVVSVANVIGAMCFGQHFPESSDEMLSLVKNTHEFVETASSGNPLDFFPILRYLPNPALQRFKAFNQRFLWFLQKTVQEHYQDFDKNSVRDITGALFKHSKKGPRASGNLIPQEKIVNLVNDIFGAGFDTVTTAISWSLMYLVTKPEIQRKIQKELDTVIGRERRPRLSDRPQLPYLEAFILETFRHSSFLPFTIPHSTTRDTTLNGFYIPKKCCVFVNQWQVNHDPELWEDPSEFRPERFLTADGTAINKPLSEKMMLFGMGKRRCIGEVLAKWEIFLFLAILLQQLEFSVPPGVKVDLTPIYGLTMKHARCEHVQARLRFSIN
How it was run: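 Luminescence from luciferin formed by CYP1A2 from a proluciferin substrate, read 20 min after detection reagent. Compound was pre-incubated 10 min with enzyme-substrate, and reaction started with NADPH regeneration solution for 1 h at room temperature; furafylline control.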

[10] = molecular target: Voltage-gated inwardly rectifying potassium channel KCNH2 (Homo sapiens) (UniProt Q12809); experiment: Human Ether-a-go-go-Related Gene (hERG) channel small molecule antagonists: fluorescence cell-based qHTS assay (AID 1671200); further: nearly all actives have a fitted effect of over 50% in size; further: potency means the concentration at half of the fitted maximal effect
Chain of Voltage-gated inwardly rectifying potassium channel KCNH2 (Homo sapiens) (Q12809 whole entry, looked up): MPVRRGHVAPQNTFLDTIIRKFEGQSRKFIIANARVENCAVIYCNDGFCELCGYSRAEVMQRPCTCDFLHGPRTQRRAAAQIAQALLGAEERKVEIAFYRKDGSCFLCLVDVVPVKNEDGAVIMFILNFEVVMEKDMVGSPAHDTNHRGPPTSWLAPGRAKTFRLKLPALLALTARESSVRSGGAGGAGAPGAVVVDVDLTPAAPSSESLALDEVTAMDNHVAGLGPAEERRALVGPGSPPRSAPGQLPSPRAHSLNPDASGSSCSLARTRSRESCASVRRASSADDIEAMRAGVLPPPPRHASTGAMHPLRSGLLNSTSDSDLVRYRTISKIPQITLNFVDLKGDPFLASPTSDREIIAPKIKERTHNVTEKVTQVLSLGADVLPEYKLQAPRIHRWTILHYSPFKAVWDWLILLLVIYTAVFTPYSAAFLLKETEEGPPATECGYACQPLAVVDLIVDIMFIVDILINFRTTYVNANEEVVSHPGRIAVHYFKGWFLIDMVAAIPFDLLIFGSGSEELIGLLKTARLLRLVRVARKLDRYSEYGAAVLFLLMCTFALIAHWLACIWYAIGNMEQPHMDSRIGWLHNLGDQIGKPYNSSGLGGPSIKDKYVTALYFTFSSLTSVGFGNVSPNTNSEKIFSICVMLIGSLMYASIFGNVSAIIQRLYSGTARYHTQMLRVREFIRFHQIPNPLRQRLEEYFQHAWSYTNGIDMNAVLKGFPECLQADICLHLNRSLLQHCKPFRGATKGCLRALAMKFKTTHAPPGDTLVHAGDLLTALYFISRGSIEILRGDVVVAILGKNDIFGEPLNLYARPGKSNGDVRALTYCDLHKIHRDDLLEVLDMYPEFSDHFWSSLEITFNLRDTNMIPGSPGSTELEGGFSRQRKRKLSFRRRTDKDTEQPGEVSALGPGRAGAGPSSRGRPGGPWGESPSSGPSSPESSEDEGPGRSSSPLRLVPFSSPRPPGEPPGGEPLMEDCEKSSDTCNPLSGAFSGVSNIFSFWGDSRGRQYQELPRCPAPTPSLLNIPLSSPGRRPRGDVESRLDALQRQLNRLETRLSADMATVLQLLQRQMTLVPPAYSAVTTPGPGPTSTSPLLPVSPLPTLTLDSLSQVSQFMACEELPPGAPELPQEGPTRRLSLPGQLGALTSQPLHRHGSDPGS
How it was run: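 Cell line hERG-U2OS; dye FluxOR II, 1 h RT dark; Tl+ stimulus; ex 480/em 540 nm, read each second for 2 min.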

[11] = molecular target: Cytochrome P450 3A4 (Homo sapiens) (UniProt P08684); experiment: Cytochrome P450 Family 3 Subfamily A Member 4 (CYP3A4) small molecule antagonists: luciferase reporter qHTS assay (AID 1671201); further: series mostly up to about 120 µM; nearly all actives have a fitted effect of over 50% in size
Chain of Cytochrome P450 3A4 (Homo sapiens) (P08684 whole entry, looked up): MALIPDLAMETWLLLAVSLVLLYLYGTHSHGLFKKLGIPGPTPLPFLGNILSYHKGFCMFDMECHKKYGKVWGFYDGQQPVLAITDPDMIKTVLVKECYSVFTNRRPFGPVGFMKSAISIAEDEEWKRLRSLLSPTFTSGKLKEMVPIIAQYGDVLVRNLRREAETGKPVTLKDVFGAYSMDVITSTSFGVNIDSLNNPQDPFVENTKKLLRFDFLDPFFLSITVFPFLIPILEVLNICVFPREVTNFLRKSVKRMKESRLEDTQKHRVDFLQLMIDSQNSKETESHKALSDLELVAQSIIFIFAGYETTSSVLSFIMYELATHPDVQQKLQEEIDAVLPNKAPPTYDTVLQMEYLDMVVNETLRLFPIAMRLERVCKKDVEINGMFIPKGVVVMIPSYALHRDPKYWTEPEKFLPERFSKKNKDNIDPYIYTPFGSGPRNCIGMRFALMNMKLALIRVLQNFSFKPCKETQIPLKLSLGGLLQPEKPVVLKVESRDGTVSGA
How it was run: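 Room-temperature assay throughout: 10 min compound–enzyme/substrate preincubation, 1 h reaction after NADPH regeneration solution, 20 min detection. Luciferin formed from proluciferin substrate is quantified by luminescence.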

[12] = molecular target: Cytochrome P450 2C9 (Homo sapiens) (UniProt P11712); experiment: Cytochrome P450 Family 2 Subfamily C Member 9 (CYP2C9) small molecule antagonists: luciferase reporter qHTS assay (AID 1671198); further: nearly all actives have a fitted effect of over 50% in size; further: potency means the concentration at half of the fitted maximal effect
Chain of Cytochrome P450 2C9 (Homo sapiens) (P11712 whole entry, looked up): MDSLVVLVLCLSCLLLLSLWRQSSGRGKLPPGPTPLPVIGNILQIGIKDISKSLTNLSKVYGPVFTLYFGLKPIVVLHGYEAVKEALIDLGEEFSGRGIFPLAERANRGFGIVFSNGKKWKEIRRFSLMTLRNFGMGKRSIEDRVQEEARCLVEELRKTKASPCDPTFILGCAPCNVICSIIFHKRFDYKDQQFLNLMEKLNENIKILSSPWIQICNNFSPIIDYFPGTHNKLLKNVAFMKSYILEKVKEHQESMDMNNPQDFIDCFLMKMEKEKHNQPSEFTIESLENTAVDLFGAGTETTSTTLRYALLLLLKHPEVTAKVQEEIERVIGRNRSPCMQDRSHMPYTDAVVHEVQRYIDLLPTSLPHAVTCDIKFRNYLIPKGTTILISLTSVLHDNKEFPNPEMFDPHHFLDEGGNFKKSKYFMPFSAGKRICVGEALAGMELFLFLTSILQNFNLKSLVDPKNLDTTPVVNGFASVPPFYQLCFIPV
How it was run: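 P450-Glo proluciferin substrate with CYP2C9 enzyme; 10 min RT preincubation, then NADPH regeneration 1 h at 37C; luciferin detection reagent 20 min RT, luminescence in relative luminescence units.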
On the % scale 0 is the no-effect control and ±100 the full control effect.

O=C(O)Cn1c(C(=O)Nc2nc(-c3ccccc3Cl)cs2)cc2ccccc21
inactive: Potency [1] | Potency [2] | max activation [4] -0.843% | Potency [5] | Potency [6] | Potency [7] | Potency [8] | Potency [9] | Potency [10] | Potency [11]
active: Potency [3] 26.6 µM

CNS(=O)(=O)Cc1ccc2[nH]cc(CCN(C)C)c2c1
inactive: Potency [1] | Potency [2] | Potency [3] | max activation [4] -4.94% | Potency [5] | Potency [6] | Potency [12] | Potency [9] | Potency [10] | Potency [11]
active: Potency [7] 24.5 µM

CN1CCC(OC(c2ccccc2)c2ccccc2)CC1
inactive: Potency [1] | Potency [2]

CC1(C)[C@H]2CC[C@]1(C)[C@H](O)C2
inactive: Potency [1] | Potency [2] | Potency [3] | max activation [4] -0.529% | Potency [5] | Potency [6] | Potency [7] | Potency [8] | Potency [12] | Potency [9] | Potency [10] | Potency [11]

CC(Cc1cccc(C(F)(F)F)c1)NCCOC(=O)c1ccccc1 (centres undefined)
inactive: Potency [1] | Potency [2] | Potency [3] | max activation [4] -0.287% | Potency [5] | Potency [6]
active: Potency [7] 0.0977 µM | Potency [12] 27.5 µM | Potency [10] 8.49 µM

CCN(CC)C(C)CN1c2ccccc2Sc2ccccc21 (centres undefined)
active: Potency [5] 3.98 µM | Potency [7] 30.9 µM | Potency [8] 34.7 µM | Potency [9] 7.76 µM
inactive: Potency [1] | Potency [2] | Potency [3] | max activation [4] -0.328% | Potency [6] | Potency [11]

CCOc1cc(OCC)c(C(=O)CCC(=O)O)cc1OCC
inactive: Potency [1] | Potency [2] | Potency [3] | max activation [4] -2.62% | Potency [5] | Potency [6] | Potency [7] | Potency [8] | Potency [12] | Potency [9] | Potency [10] | Potency [11]

CN(C)CC[C@@H](c1ccc(Br)cc1)c1ccccn1
active: Potency [7] 3.89 µM | Potency [9] 24.5 µM
inactive: Potency [1] | Potency [2] | Potency [3] | max activation [4] -1.37% | Potency [6] | Potency [8] | Potency [12] | Potency [10] | Potency [11]

O=C(Nc1ccccc1)OCC(CN1CCCCC1)OC(=O)Nc1ccccc1 (centres undefined)
active: Potency [3] 2.37 µM | Potency [5] 10 µM | Potency [7] 0.436 µM | Potency [8] 8.71 µM | Potency [12] 17.4 µM | Potency [10] 6.01 µM
inactive: Potency [1] | Potency [2] | max activation [4] 0.646% | Potency [9]

CC(C)NCC(O)COc1ccc(CC(N)=O)cc1 (centres undefined)
inactive: Potency [1] | Potency [2] | Potency [3]

CC(C)(C)C(=O)OCOP(=O)(COCCn1cnc2c(N)ncnc21)OCOC(=O)C(C)(C)C
active: Potency [3] 11.9 µM
inactive: Potency [1] | Potency [2] | max activation [4] -2.44% | Potency [5] | Potency [6] | Potency [7] | Potency [8] | Potency [12] | Potency [9] | Potency [10]

Cc1ccc(C(=O)C(C)CN2CCCCC2)cc1 (centres undefined)
active: Potency [7] 0.977 µM | Potency [8] 7.76 µM
inactive: Potency [1] | Potency [2] | Potency [3] | max activation [4] -1.62% | Potency [5] | Potency [6] | Potency [12] | Potency [9] | Potency [10] | Potency [11]

CC(=O)Nc1ccc(/C=N/NC(N)=S)cc1
inactive: Potency [1] | Potency [2] | Potency [3] | max activation [4] -4.57% and -9.49% | Potency [5] | Potency [6] | Potency [7] | Potency [12] | Potency [9] | Potency [10] | Potency [11]

NC(N)=N/N=C/c1c(Cl)cccc1Cl
active: Potency [2] 29.8 µM | Potency [7] 13.8 µM | Potency [9] 15.5 µM
inactive: Potency [1] | Potency [3] | max activation [4] -2.41% | Potency [5] | Potency [6] | Potency [8] | Potency [12] | Potency [10] | Potency [11]

CCOC(=S)SSC(=S)OCC
active: Potency [12] 17.8 µM
inactive: Potency [1] | Potency [2] | Potency [3] | max activation [4] -2.15% | Potency [5] | Potency [6] | Potency [10] | Potency [11]

CC(C)NCC(O)c1cc(O)cc(O)c1 (centres undefined)
inactive: Potency [1] | Potency [2] | Potency [3] | max activation [4] -6.91% | Potency [5] | Potency [6] | Potency [7] | Potency [8] | Potency [12] | Potency [10] | Potency [11]

Nc1nc(N)c(-c2ccccc2)s1
active: Potency [9] 30.9 µM
inactive: Potency [1] | Potency [2] | Potency [3] | max activation [4] -3.93% | Potency [5] | Potency [6] | Potency [7] | Potency [8] | Potency [12] | Potency [10]

C=CC[N+]1([C@H]2C[C@H]3[C@@H]4CC[C@H]5C[C@H](OC(C)=O)[C@@H](N6CCCCC6)C[C@]5(C)[C@H]4CC[C@]3(C)[C@H]2OC(=O)CC)CCCCC1
active: Potency [7] 11 µM
inactive: Potency [1] | Potency [2] | Potency [3] | Potency [8] | Potency [12] | Potency [9] | Potency [10]

COCCOCCOCCOCCOC
active: Potency [9] 35.6 µM
inactive: Potency [1] | Potency [2] | Potency [3] | Potency [7] | Potency [8] | Potency [12] | Potency [10] | Potency [11]

Cc1ncsc1CCO
inactive: Potency [1] | Potency [2] | Potency [3] | Potency [7] | Potency [8] | Potency [12] | Potency [9] | Potency [10] | Potency [11]
